# Laboratory results: article PMC6919601, “Identification of Plasmodium dipeptidyl aminopeptidase allosteric inhibitors by high throughput screening” (PLoS ONE, 2019)
# Hit rate of the full screen: of about 110,000 compounds, about 230 (0.21%) showed an effect of 50% or more. Many of the other results were omitted from the sample, so strong results are more common in it than they were.
# Biological target: DPAP1 (Plasmodium falciparum, UniProt Q8IIJ9)
# Experiment: primary screen, percent inhibition; read by cleavage of a fluorogenic dipeptide substrate; higher = more effect of the substance
# Parameters: species or system P. falciparum D10 trophozoite lysates; single well
# 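Note: 30 min substrate incubation versus DMSO and 10 µM JCP410 controls.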
# Sequence of DPAP1 (Q8IIJ9 whole entry, looked up): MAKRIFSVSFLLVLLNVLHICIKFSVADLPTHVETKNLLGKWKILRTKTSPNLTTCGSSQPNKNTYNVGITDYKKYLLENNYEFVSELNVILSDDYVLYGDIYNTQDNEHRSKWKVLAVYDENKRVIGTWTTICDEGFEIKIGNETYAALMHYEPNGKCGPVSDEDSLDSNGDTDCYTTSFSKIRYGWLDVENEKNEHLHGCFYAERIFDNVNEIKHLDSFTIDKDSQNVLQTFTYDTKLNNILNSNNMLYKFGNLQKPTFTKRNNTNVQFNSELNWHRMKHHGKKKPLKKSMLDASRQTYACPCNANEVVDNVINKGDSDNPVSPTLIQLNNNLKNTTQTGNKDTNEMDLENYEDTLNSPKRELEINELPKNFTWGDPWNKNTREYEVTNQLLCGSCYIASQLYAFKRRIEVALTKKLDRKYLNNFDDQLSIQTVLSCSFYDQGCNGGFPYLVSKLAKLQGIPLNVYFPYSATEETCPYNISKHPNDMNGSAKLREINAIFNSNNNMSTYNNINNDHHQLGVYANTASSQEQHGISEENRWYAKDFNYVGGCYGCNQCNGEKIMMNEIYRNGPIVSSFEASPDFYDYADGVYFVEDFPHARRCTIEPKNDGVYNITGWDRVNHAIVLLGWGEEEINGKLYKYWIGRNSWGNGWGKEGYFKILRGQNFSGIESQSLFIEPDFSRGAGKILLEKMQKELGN
row,Structure (SMILES),% Inhibition @ 10 uM [%]
1,O=C(NCc1ccc2c(c1)OCO2)c1cc(-c2ccccc2F)no1,-2.07
2,CC1C(C#N)=C(SCc2ccccc2)N=C2CC(C)(C)CC(O)=C21 (stereo not shown),55.4
3,O=C(c1ccc(Cl)cc1)N1CCN(CCN2C(=O)c3cccc4cccc(c34)C2=O)CC1,-5.31
4,O=C1/C(=C/c2ccc3nccnc3c2)CCC1C1CCCC1 (stereo not shown),66.2
5,N#Cc1c(C(F)(F)F)cc(-c2cccs2)nc1SCC(=O)Nc1ccc(C(N)=O)cc1,-7.55
6,Cc1nnc2c(NCc3ccco3)nc3ccc(C(=O)c4ccccc4)cc3n12,-6.09
7,N#Cc1c(C(F)(F)F)cc(-c2cccs2)nc1SCC(=O)NC1CC1,1.76
8,CCC(C)N(CCNC(=O)c1c2c(nc3ccccc13)C(=O)N(C1CCCCC1)C2)Cc1ccco1 (stereo not shown),2.48
9,Cc1cc(=O)n2nc(N(C)CC(=O)NCc3ccc4c(c3)OCO4)sc2n1,3
10,Cc1nc2c(=O)oc3ccccc3c2n1C,4.35
11,CSc1ccc(C2CC(=O)N3CN(C)CSC3=C2C#N)cc1 (stereo not shown),75
12,O=C1NC(=S)NC(=O)C1=Cc1ccccc1OCCO,-6.17
13,COc1ccccc1CNC(=O)c1cccc(Br)c1,-4.15
14,COc1ccccc1N1C(=O)CC(N2CCN(C)CC2)C1=O (stereo not shown),-6.08
15,C(=C\c1ccccc1)/CN1CCN(C2CCN(CCc3ccccc3)CC2)CC1,97.7
16,CN(C)c1ccc(NC(=O)C23CC4CC(C2)CC(n2cnc(Cl)n2)(C4)C3)cc1,-0.305
17,Cc1ccc2c(c1)c1c3n2CCN(Cc2ccccc2)C3CCC1 (stereo not shown),1.26
18,Cc1nc(NC(=O)c2ccccc2Cl)ccc1Br,-2.67
19,CC(C)C[C@H](NC(=O)OCc1ccccc1)C(=O)NCC(=O)CN(Cc1ccco1)C(=O)OC(C)(C)C,-7.36
20,O=C(Nc1ccccc1)N1CCN(c2ccccc2)CC1,1.33
21,CC1(C)Cc2c(c(S)sc(=N)c2C#N)CO1,8.27
22,C(=C\c1ccccc1)/CN1CCN(CCc2ccccc2)CC1,1.74
23,COc1cc2c(cc1OC)C(C(=O)N1CCC(C)CC1)C(c1cccnc1)N(C)C2=O (stereo not shown),1.83
24,CCCCSc1nnc2c(n1)[nH]c1ccccc12,2.86
25,COc1ccc(C2C3CCc4ccc(OC)cc4C3=NN2/C(C)=C/C(C)=O)cc1 (stereo not shown),22.9
26,COc1ccc2c(COc3ccc4c(=O)c(-c5ccccc5)coc4c3)cc(=O)oc2c1,-2.91

row,Structure (SMILES),% Inhibition @ 10 uM [%]
1,COc1cc(/C=C2/NC(=O)N(Cc3ccccc3F)C2=O)cc(Cl)c1O,-1.28
2,O=C(NCCc1ccc(Cl)cc1)c1noc2c1COc1ccccc1-2,82.6
3,Cc1ccc(C)c(-c2csc(NC(=O)CSc3ccccc3)c2C(N)=O)c1,1.02
4,c1ccc(CC2CCN(c3ncnc4sc5c(c34)CCCC5)CC2)cc1,2.92
5,N#Cc1c(C(F)(F)F)cc(-c2cccs2)nc1SCC(=O)N1CCCCC1,87
6,Cc1sc2[nH]c(=S)n(-c3ccccc3)c(=O)c2c1C,72.2
7,COc1cc(CN2CCN(c3cccc(C)c3C)CC2)cc(OC)c1,55.4
8,N#Cc1c(C(F)(F)F)cc(-c2ccccc2)nc1SCc1nc(N)nc(N2CCOCC2)n1,5.18
9,CCOc1ccc(C2CC(=O)N3CN(C4CCCCC4)CSC3=C2C#N)cc1 (stereo not shown),46.6
10,COc1ccc(C2CC(=O)N3CN(CCC(C)C)CSC3=C2C#N)cc1OC (stereo not shown),46.8
11,Cn1nc(C(=O)NCCc2ccccc2)c2c1-c1ccccc1SC2,-0.495
12,Cc1ccc(-c2csc(C3C(N)=NC(S)=C(C#N)C34CCCCC4)n2)cc1 (stereo not shown),89.8
13,c1ccc2c(c1)OCC(c1nnc3sc(-c4ccncc4)nn13)O2 (stereo not shown),2.68
14,C=C(C)COc1ccc2cc(-c3nc4ccccc4s3)c(=O)oc2c1,6.22
15,CCCCC(=O)Nc1c(-c2ccccc2)nc2ccccn12,-3.19
16,Cn1c(SCC(=O)NCCc2ccccc2)nc2c1c(=O)n(Cc1ccccc1Cl)c(=O)n2C,3.81
17,O=C(/C=C/c1ccco1)N(Cc1cccc(F)c1)C1CCS(=O)(=O)C1 (stereo not shown),-1.35
18,CC1=C(C#N)C(c2ccccc2)C2=C(O)CC(C)(C)CC2=N1 (stereo not shown),2.41
19,COc1ccc(C(=O)Sc2nc(C)cc(C)n2)cc1,54.6
20,N#CC1=C2SCN(Cc3ccco3)CN2C(=O)CC1c1cccc(OCc2ccccc2)c1 (stereo not shown),66.7
21,Cc1ccccc1C1CC(=O)N2CN(Cc3ccccc3)CSC2=C1C#N (stereo not shown),31.2
22,CN(Cc1ccco1)C(CNS(=O)(=O)c1ccccc1)c1ccccc1 (stereo not shown),-0.671
23,COc1ccc(OC)c(NC(=O)c2ccc(OC(C)C)cc2)c1,-1.88
24,O=c1c2c3c(sc2[nH]c(=S)n1-c1ccccc1)CC1(CCCCC1)CC3,0.774
25,CCCCCCCc1c(C#N)c(N)nc(S)c1C#N,71.3
26,COc1ccc(CNC(=O)Cn2ncn3cccc3c2=O)cc1,-5.15
